Source: PubChem BioAssay AID845 (Columbia University Molecular Screening Center, 2007)
Screen size: about 94,000 compounds; about 390 (0.41%) were called active. This excerpt belongs to a sample that is enriched for actives. Unmarked numbers belong to inactive results.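 Rule for the calls: active = cell count reduction more than 3 SD above the screen-wide mean (cut at about 70% in these data); inactive = the rest.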

Experiment: cytotoxicity in IL-1B stimulated HUVEC, primary screen, cytotoxicity control for IL-1B NFkB translocation project, imaging, Hoechst nuclear count, IL-1B stimulus (AID 845);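 note: normalized per plate to untreated control cells as the no-loss baseline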
Settings: HUVEC cell count loss, at 2 µM, hits give high values

Row | SMILES | cell count reduction
1 | COC(=O)c1cc(NC(=O)CC2C(=O)NCCN2C(=O)c2ccc(F)cc2)cc(C(=O)OC)c1 (configuration not stated) | -3.7%
2 | CC12CCC(C(=O)N3CCN(c4ncccn4)CC3)(c3nc4ccccc4nc31)C2(C)C (configuration not stated) | 82.1% (active)
3 | CCOC(=O)c1ccc2c(c1)nc(C)n2CC | 8.9%
4 | CCC(C(=O)NCc1ccc(OC)cc1)n1nc(C)n2c(cc3occc32)c1=O (configuration not stated) | 9.6%
5 | O=c1[nH]n(-c2cccc(Cl)c2)c2ncccc12 | -27.9%
6 | O=C(C(NS(=O)(=O)c1cccc2nsnc12)c1ccccc1)N1CCN(c2ccccn2)CC1 (configuration not stated) | -35.8%
7 | Cc1ccc(S(=O)(=O)N(c2cccc(C)c2)C2CCS(=O)(=O)C2)cc1 (configuration not stated) | 5.1%
8 | C=C(C)C(=O)Nc1cccc(C(C)=O)c1 | 1.7%
9 | Cc1oc2nc(SCC(=O)Nc3ccc(S(N)(=O)=O)cc3)nc(NC(=O)c3ccccc3)c2c1C | 13.5%
10 | COCCCNC(NC(=O)c1ccc(C)cc1)C(Cl)(Cl)Cl (configuration not stated) | -35.5%
11 | CCCCOC(=O)Nc1sc2nc(C)cc(C)c2c1-n1cccc1 | -2.8%
12 | COc1cc(OC)nc(NC(=O)CCl)n1 | -85.3%
13 | CCCc1ccc(OCC(=O)NNC(=S)NC(=O)c2ccco2)cc1 | -2.4%
14 | C=C(C)c1cccc(C(C)(C)NC(=O)N2CCN(c3ncccn3)CC2)c1 | 22.8%
15 | COc1cccc(NC(=O)c2nn(C34CC5CC(CC(C5)C3)C4)cc2[N+](=O)[O-])c1 | -1.4%
16 | COc1ccc(Nc2nc(-c3ccccc3)cs2)cc1 | 3.5%
17 | CCOc1ccc(CN2CCCN(C)CC2)cc1 | -10.1%
18 | CCOC(=O)c1c(NC(=O)CSc2nnc(C)c(=O)[nH]2)sc2c1CCC2 | -24.4%
19 | CSCCC(NC(=O)COc1ccccc1)C(=O)OCC(=O)c1cc2ccccc2o1 (configuration not stated) | -13.3%
20 | O=C(c1ccc(CN2CCOCC2)cc1)N1CCN(c2ccccc2F)CC1 | 2.7%
21 | c1cnc(Nc2nc(-c3ccc4ccccc4c3)cs2)nc1 | 22.7%
22 | COc1ccc(OC)c(C(=O)CSc2nnc(-c3cccs3)o2)c1 | -23.7%
23 | CCOc1ccccc1NC(=O)C1CCCN(C(=O)Nc2ccccc2)C1 (configuration not stated) | -30.5%
24 | Cc1ccc(SCC2=NNC(=O)C2)cc1 | -29.7%
25 | COc1ccc(C)cc1S(=O)(=O)Nc1cccc(Cl)c1Cl | 6.2%

Row | SMILES | cell count reduction
26 | O=C(Nc1nnc(SCc2ccccc2)s1)c1ccco1 | -6.4%
27 | Cc1ccc(-c2csc(SCC(=O)Nc3cc(C)on3)n2)cc1 | 8.8%
28 | O=C(CN1CCCCCC1)N1c2ccccc2Sc2ccc(C(F)(F)F)cc21 | -33.3%
29 | Cc1ccc(Oc2ccc3c(c2)C(=O)N(c2cccc4cccnc24)C3=O)cc1 | -63.9%
30 | Cc1ccc(NC(=S)NC(=O)c2ccc(-c3ccccc3)cc2)cc1 | -7.3%
31 | Cc1cc(-c2ccccc2)n2nc(C)c(-c3ccccc3)c2n1 | -18.8%
32 | O=C(NCC(=O)N(Cc1cccs1)C(C(=O)NC1CCCCC1)c1ccco1)c1cccs1 (configuration not stated) | 24.1%
33 | COc1ccc2c(c1OC)C(=O)c1ccccc1C2=O | -3.8%
34 | CCOc1cc(NC(=O)c2cnccn2)c(OCC)cc1NC(=O)c1ccc(C)cc1 | -42.4%
35 | O=C(NCc1cccnc1)Nc1ccccc1F | 30.7%
36 | O=C1/C(=C\Nc2ccccc2)CCN1c1ncccn1 | -32.2%
37 | O=C(NCCN1CCN(Cc2ccccc2)CC1)c1cc2c(=O)[nH]c3ccccc3c2s1 | 26.5%
38 | COC(=O)C(C)C1Sc2ccccc2NC1=O (configuration not stated) | 90.9% (active)
39 | Nc1ccc(C(=O)OCC(=O)NC2CCCc3ccccc32)cc1[N+](=O)[O-] (configuration not stated) | -106%
40 | Cc1cc(C)c(OCC(=O)N/N=C/c2ccco2)c(C)c1 | 19.3%
41 | COc1cc(C)nc(N2CCCC(C(=O)NCC(C)C)C2)n1 (configuration not stated) | -46.9%
42 | CCN(CC)S(=O)(=O)c1ccc(N2CCOCC2)c(C(=O)O)c1 | 5.3%
43 | O=C(CNC(=O)Cc1ccccc1)NCC(=O)OCC(=O)c1ccccc1Cl | -68.8%
44 | Clc1ccc(CSc2nnc(/C=C/c3ccccc3)o2)c(Cl)c1 | -46.7%
45 | CC1(C)N=C(c2ccccn2)C(C)(C)N1O | 10.6%
46 | Cc1ccccc1OCC(=O)NCC(=O)OCC(=O)c1ccc2ccccc2c1 | 13%
47 | CN(C(=O)CSc1nc(C2CC2)nc2ccccc12)c1nc(-c2ccccc2)cs1 | 0.9%
48 | C=CCOc1ccc(Cl)cc1CNCCCN1CCOCC1 | 6.4%
49 | N#CC1=C(SCc2ccc(C#N)cc2)N=C(N)C(c2nc(-c3ccccc3)cs2)C12CCCCC2 (configuration not stated) | 25.2%
50 | Cc1nc2c(-c3ccccc3)c(C)[nH]n2c(=O)c1Cl | 86.7% (active)

Row | SMILES | cell count reduction
51 | O=[N+]([O-])c1ccccc1/C=N/n1c(COc2ccccc2)n[nH]c1=S | -18.2%
52 | COCCCNC(=O)CN1CCN(Cc2ccccc2Cl)C1=O | -10.5%
53 | Cc1cccn2c(=O)c(/C=C(\C#N)S(=O)(=O)c3ccc(Cl)cc3)c(N3CCC(C(N)=O)CC3)nc12 | 28.1%
54 | O=C(CNS(=O)(=O)c1ccc(Br)s1)N1CCN(C(=O)c2ccco2)CC1 | 15.9%
55 | CC1CCCCN1S(=O)(=O)c1ccc(C(=O)Nc2nnc(-c3cccs3)o2)cc1 (configuration not stated) | -4.4%
56 | CCCC(O)(c1ccc(OC)cc1)C(CN(C)C)c1ccccc1 (configuration not stated) | -16.3%
57 | Cc1cc(=O)n2nc(N3CCCC(C(=O)N4CCN(C)CC4)C3)sc2n1 (configuration not stated) | 85.7% (active)
58 | CSc1ccc(C#N)cc1NC(=O)c1ccc(Cl)cc1 | -20.7%
59 | CC(=O)c1nn(-c2cccc(Br)c2)cc1C(=O)c1cccc2ccccc12 | -1.6%
60 | Cc1nc(SCC(=O)N2CCc3ccccc3C2)c2c(C)c(C)sc2n1 | -25.7%
61 | O=C(CN1CCCCCC1)Nc1ccc(Br)cc1Br | 6.4%
62 | COc1ccc(C)cc1NC(=O)CCS(=O)(=O)c1cccc2nonc12 | 0.3%
63 | O=C(Nc1ccccc1Cl)O/N=C(/c1ccccc1)c1ccccn1 | -21.6%
64 | CN1CCN(S(=O)(=O)c2ccc(N3CCN(S(=O)(=O)c4cccs4)CC3)nc2)CC1 | -0.9%
65 | O=C(/C=C/Nc1ccccc1OC(F)(F)F)C(F)(F)F | -22.1%
66 | CCCOC(=O)Nc1sc2c(c1C(=O)OCC)CCC2 | 11.4%
67 | Cc1cccc(N(CC(=O)N2CCOCC2)S(C)(=O)=O)c1 | -61.2%
68 | CCOCC(=O)Nc1sc2c(c1C(=O)OCC)CCCC2 | 92% (active)
69 | CCCNC(=O)N1CCN(C(=O)NCCC)CC1 | 4.6%
70 | COc1ccc(C(C#N)Nc2ccc(C)cc2)cc1 (configuration not stated) | -28.6%
71 | CCc1cccc(C)c1N(C(=O)Cn1c(CO)nc2ccccc21)C(C)COC (configuration not stated) | -7.6%
72 | CCOC(=O)c1c(NC(=O)/C=C/c2ccco2)sc(C)c1C | -43.8%
73 | COc1ccc(/C=C(/NC(=O)c2ccc(C)cc2)c2nc3ccccc3[nH]2)cc1OC | -9.1%
74 | O=c1c2ccccc2nc2n1C(CSc1ccc(F)cc1)CN2 (configuration not stated) | -9.2%
75 | O=[N+]([O-])c1ccc(Oc2ccc(F)cc2Br)c2ccncc12 | 5.4%

Row | SMILES | cell count reduction
76 | OC(CN1C2=NCCCN2c2ccccc21)c1ccc(Br)cc1 (configuration not stated) | 8.9%
77 | C/C=C/C(=O)Nc1nnc(C(C)C)s1 | 7.2%
78 | O=C(NNC(=O)c1cccnc1)Nc1ccccc1 | 19.6%
79 | CCN(CC)C(=O)CSc1nnc(CNc2ccc(F)cc2)n1Cc1ccco1 | -17.8%
80 | Cc1[nH]n(-c2cccc(Cl)c2)c(=O)c1-c1ccc(Cl)cc1 | -1.3%
81 | Cc1c(C(=O)NCc2ccccc2)cnn1-c1ccccc1 | -8.5%
82 | CC(Oc1ccc(Cl)cc1)c1ccnn1S(C)(=O)=O (configuration not stated) | 7.5%
83 | Cc1cccc(C)c1NC(=O)c1ccc(CN2CCc3ccccc3C2)cc1 | -6.8%
84 | O=C(Cc1ccc(S(=O)(=O)N2CCCC2)s1)NC1CCCCCC1 | -2.6%
85 | CCCC(=O)Nc1nc2ccc(NC(=O)c3cccnc3)cc2s1 | -12.3%
86 | CCOC(=O)COc1cc(OCC(=O)OCC)c2c(=O)cc(-c3ccccc3)oc2c1 | 7.8%
87 | COc1ccc(S(=O)(=O)N2CCCC(C(=O)N3CCN(C)CC3)C2)cc1C (configuration not stated) | -33.6%
88 | O=c1[nH]c(SCc2ccccc2)nnc1-c1ccccc1 | -19.8%
89 | COc1ccc(-c2nnc(SCC(=O)c3ccc4c(c3)OCCO4)o2)cc1 | -13.4%
90 | O=C(Cc1ccccc1)Nc1c(C(=O)N2CCCCCC2)cnn1-c1ccccc1 | -8.3%
91 | Cc1nc(SCC(=O)c2ccccc2)c([N+](=O)[O-])[nH]1 | -10.8%
92 | COC(=O)CNC(=O)c1ccccc1[N+](=O)[O-] | 22.7%
93 | CCOC(=O)C1(S(=O)(=O)c2ccc(Cl)cc2)CCN(Cc2ccccc2)CC1 | -78.7%
94 | NC(=O)CSc1oc(-c2cccs2)nc1S(=O)(=O)c1ccccc1 | 72.9% (active)
95 | O=C(NC1=NCCS1)[C@H](Cc1ccccc1)N1C(=O)c2ccccc2C1=O | -5.1%
96 | Cc1ccc(OCCCC(=O)Nc2ccc(N3CCOCC3)cc2)cc1 | 10.3%
97 | O=C(O)CCCCc1nc2ccccc2s1 | 0.3%
